Bioassay records: PubChem, Broad Institute
STK33 kin inh = human STK33 kinase inhibition | ADP-Glo luminescence, MBP substrate | inhibition, % at 12.5 µM | 27,000 tested, 0.44% active | AID 2322; in the data active means inhibition above about 20%
Target sequence (Q9BYT3 whole entry, looked up): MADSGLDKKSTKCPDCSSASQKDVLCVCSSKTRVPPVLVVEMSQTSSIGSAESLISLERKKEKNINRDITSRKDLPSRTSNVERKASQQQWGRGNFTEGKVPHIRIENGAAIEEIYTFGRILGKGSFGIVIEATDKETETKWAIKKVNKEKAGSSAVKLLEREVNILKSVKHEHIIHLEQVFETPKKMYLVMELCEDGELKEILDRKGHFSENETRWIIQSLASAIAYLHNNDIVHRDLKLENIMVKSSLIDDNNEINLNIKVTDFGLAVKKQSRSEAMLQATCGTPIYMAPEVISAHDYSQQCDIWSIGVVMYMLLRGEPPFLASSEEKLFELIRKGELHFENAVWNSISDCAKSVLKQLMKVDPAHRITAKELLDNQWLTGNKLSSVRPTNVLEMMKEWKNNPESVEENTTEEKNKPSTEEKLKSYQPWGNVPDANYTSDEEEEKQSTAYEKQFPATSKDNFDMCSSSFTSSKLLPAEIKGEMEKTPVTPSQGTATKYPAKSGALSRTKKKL
NOMO-1 viab = STK33 inhibitor candidate reducing NOMO-1 cell viability; 37,000 tested, 7.5% active; inhibition, % (test concentration not listed); NOMO-1 AML viability, CellTiter-Glo luminescence, 72 h; AID 2330; in the data active means inhibition above about 80%
PD-1 reverse act = activators reversing PD-1 mediated T-cell inhibition; primary human CD4 T cells, PD-L1 beads, CellTiter-Glo 96 h; 29,000 tested, under 10 active; activation, % (test concentration not listed); AID 2316; call rule not given here;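 further: 0% = median vehicle wells and 100% = positive control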
The depositor's hits bear a star; . = not tested or not shown; ! = not active in a repeat. This excerpt belongs to a sample that is enriched for hits.

SMILES | STK33 kin inh | NOMO-1 viab | PD-1 reverse act
C[C@@H]1CN([C@H](C)CO)C(=O)Cc2cc(NC(=O)Nc3ccc(F)cc3)ccc2O[C@@H]1CN(C)Cc1ccccc1 | -3.2 | 51.5 | -0.4
Cc1cccc(NC(c2ccccc2[N+](=O)[O-])c2ccc3ccc(C)nc3c2O)n1 (stereo not given) | -1.1 | 121.0* | -13.1
Cc1cccc(-c2nc3cc(NC(=O)COc4ccc([N+](=O)[O-])cc4)ccc3o2)c1 | 2.3 | -13.5 | .
COc1ccc(CN(C)C[C@@H]2Oc3ccc(NC(=O)Nc4ccc(C(F)(F)F)cc4)cc3C(=O)N([C@@H](C)CO)C[C@H]2C)cc1 | . | 117.4* | .
Cc1ccc(S(=O)(=O)N(C)C[C@H]2Oc3c(NC(=O)CCCCCC(=O)Nc4ccccc4N)cccc3C(=O)N([C@H](C)CO)C[C@H]2C)cc1 | . | 57.3 | -1.5
Cc1ccccc1OCC(=O)Nc1ccccc1C(=O)N1C(C)CCCC1C (stereo not given) | -2.6 | 30.3 | 0.3
Cc1cc(C)c(C#N)c(SCC(O)CNc2ccc(Cl)cc2)n1 (stereo not given) | -5.3 | 27.1 | 0.7
OCCN1CCN(CCCN2c3ccccc3Sc3ccc(C(F)(F)F)cc32)CC1 | 2.4 | 118.5*! | .
C[C@H](CO)N1C[C@H](C)[C@H](CN(C)Cc2ccc(Cl)c(Cl)c2)Oc2ccc(NC(=O)Nc3ccc(C(F)(F)F)cc3)cc2CC1=O | 0.0 | 123.7* | 1.0
Cc1cccc(S(=O)(=O)NC(C(=O)O)C(C)C)c1 (stereo not given) | -2.6 | -31.9 | 1.6
Cc1ccc(S(=O)(=O)Nc2ccc3c(c2)C(=O)N([C@H](C)CO)C[C@@H](C)[C@@H](CN(C)Cc2ccc(C(=O)Nc4ccccc4N)cc2)O3)cc1 | . | 110.2* | -1.1
COc1cc2c(cc1O)C(C1CC1)N(C)CC2 (stereo not given) | -6.9 | . | .
C[C@H](CO)N1C[C@H](C)[C@H](CN(C)Cc2ccc(-c3ccccc3)cc2)Oc2ccc(NC(=O)CCCCCC(=O)Nc3ccccc3N)cc2C1=O | . | 65.0 | 0.3
O=C(Nc1ccccc1C(F)(F)F)C1c2ccccc2Oc2ccccc21 | . | 13.2 | 0.6
CC/C=C\C/C=C\C/C=C\C/C=C\C/C=C\C/C=C\CCC(=O)O | 1.0 | 6.0 | 2.2
C[C@@H]1CN([C@@H](C)CO)C(=O)c2cc(NC(=O)Nc3ccc4c(c3)OCO4)ccc2O[C@@H]1CN(C)Cc1ccc(C(F)(F)F)cc1 | 1.1 | 90.5* | 1.6
CC(=O)c1cccc(NC(=S)NCc2ccccn2)c1 | -0.7 | 5.0 | .
Cc1c(Cl)c(C)c(Cl)c(OCC(=O)Nc2ccccc2N2CCOCC2)c1Cl | 2.2 | 18.3 | .
Cc1ccc2ccc(C(Nc3ccccn3)c3cccc([N+](=O)[O-])c3)c(O)c2n1 (stereo not given) | -1.8 | 112.1* | -13.2
Cc1scc(C(=O)Nc2cccc(Cn3cccn3)c2)c1-c1ccccc1 | 1.8 | 34.9 | -1.5
O=C(Nc1ccccc1[N+](=O)[O-])C1Cc2ccccc2CN1S(=O)(=O)c1ccc(F)cc1 (stereo not given) | 1.6 | 11.3 | 0.6
C[C@H](CO)N1C[C@H](C)[C@H](CN(C)C(=O)NC2CCCCC2)Oc2ccc(NC(=O)Nc3ccc(C(F)(F)F)cc3)cc2CC1=O | 0.3 | 1.4 | -2.2
COC(=O)C1=CO[C@@H](O[C@@H]2O[C@H](CO)[C@@H](O)[C@H](O)[C@H]2O)[C@H]2[C@@H]1C=CC21C=C([C@H](C)OC(=O)/C=C/c2ccc(O)cc2)C(=O)O1 (stereo not given in full) | -2.6 | 9.5 | -0.8
C[C@@H]1CN([C@H](C)CO)C(=O)c2cc(NC(=O)Nc3ccccc3)ccc2O[C@H]1CN(C)Cc1ccc(-c2ccccc2)cc1 | 1.0 | 116.2* | -12.0
O=C(COc1cccc(NC(=O)c2ccc(Cl)cc2)c1)c1ccccc1 | 0.6 | 25.4 | .
SMILES | STK33 kin inh | NOMO-1 viab | PD-1 reverse act
CC(C)NC(=O)Nc1ccc2c(c1)C(=O)N([C@H](C)CO)C[C@H](C)[C@H](CN(C)Cc1ccc3c(c1)OCO3)O2 | . | 93.3* | .
O=c1c2c3c(sc2nc(SCc2nc(-c4cccs4)no2)n1-c1ccccc1)CCCC3 | 0.9 | 6.6 | 1.2
CC(=O)c1cccc(NC(=O)CSc2nc3ccc([N+](=O)[O-])cc3s2)c1 | 2.8 | 41.8 | -4.0
C[C@H]1CN([C@@H](C)CO)C(=O)c2cccc(NC(=O)Nc3ccc(F)cc3)c2O[C@@H]1CN(C)Cc1ccc(C(=O)Nc2ccccc2N)cc1 | . | 139.6* | -0.8
CCOC(=O)c1cc(C#N)c(Oc2ccc(C)cc2)nc1C(F)(F)F | 0.1 | 72.8 | -2.2
C[C@@H]1CN([C@@H](C)CO)C(=O)c2cc(NS(=O)(=O)c3ccc(Cl)cc3)ccc2O[C@@H]1CN(C)Cc1ccc(C(=O)Nc2ccccc2N)cc1 | . | 110.4* | -2.6
C[C@H]1CN([C@@H](C)CO)C(=O)c2cccc(NC(=O)Nc3ccc(F)cc3)c2O[C@@H]1CN(C)Cc1ccc(C(=O)O)cc1 | . | -9.1 | .
COc1ccccc1C(=O)NCCCn1cc(Br)c(C)n1 | -1.7 | -6.1 | 0.9
CCOC(=O)CN1C(=O)C2(C(C#N)=C(N)Oc3n[nH]c(C)c32)c2ccccc21 (stereo not given) | 1.4 | 1.1 | 3.6
C[C@H]1CN([C@@H](C)CO)C(=O)c2cc(NS(=O)(=O)c3ccc(Cl)cc3)ccc2O[C@@H]1CN(C)Cc1ccc(C(=O)Nc2ccccc2N)cc1 | . | 54.6 | 0.2
Cc1cccc(NC(=O)c2ccccc2NC(=O)COc2cccc([N+](=O)[O-])c2)c1C | 0.8 | 105.4* | -8.2
COc1ccc(NC(=O)CSc2nc(C(C)(C)C)cs2)cc1 | 8.2 | 21.5 | .
Cc1cc(C)c(C#N)c(SCc2cc(=O)[nH][nH]2)n1 | . | 26.8 | -2.8
C[C@@H]1CN([C@@H](C)CO)C(=O)c2cc(NC(=O)Nc3ccc(F)cc3)ccc2O[C@@H]1CN(C)Cc1ccc(-c2ccccc2)cc1 | . | 115.4* | -1.3
CCc1cc(O)c(C)c(O)c1C=O | -5.3 | . | .
Cn1c(SCC(=O)Nc2c(F)cc(F)cc2Br)nnc1-c1ccco1 | 0.3 | -15.2 | .
O=C(NCC(O)c1ccccc1)c1ccc(S(=O)(=O)N2CCOCC2)cc1 (stereo not given) | -3.0 | 23.6 | 0.5
COc1ccc(-n2nc3ccc(NC(=O)c4ccc(-c5ccccc5)cc4)cc3n2)cc1 | . | 21.2 | 0.6
CC1=CC(C)C2COC(c3ccccc3OCc3ccccc3)C1C2C (stereo not given) | 1.6 | 52.7 | 7.5
COc1ccc(/C=C2/SC(=S)N(C)C2=O)cc1 | . | -15.0 | 0.2
CCOC(=O)CSc1nc(N)c2c3c(sc2n1)COC(C)(C)C3 | 0.3 | 105.0* | -2.0
COc1cccc(CN2c3cccc4cccc(c34)S2(=O)=O)c1 | . | 24.3 | 1.7
COC(=O)c1ccc(Cl)c(NC(=O)CN(c2ccc(I)cc2)S(C)(=O)=O)c1 | 1.7 | 120.3* | -0.6
C[C@@H]1CN([C@H](C)CO)C(=O)c2cc(NC(=O)Nc3ccc4c(c3)OCO4)ccc2O[C@H]1CN(C)Cc1ccc(C(=O)O)cc1 | . | 29.8 | -0.1
